# Source: PubChem (several laboratories)
# An excerpt weighted towards active compounds, which were near 2.4% of everything screened.
# EP2 modulator: modulates human prostaglandin E2 receptor EP2 signaling; P43116; EP2-expressing cells, cAMP HTRF FRET, PGE2 co-stimulation; induction, % at 25 µM; actives 0.83% (n = 260,000); AID 940;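 active means compounds whose cAMP rise, as percent of the full-agonist control response, exceeds 60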;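 further: rat C6 glioma line stably carrying human EP2 under a CMV promoter; the protocol text gives 20 µM as final concentration; 100% = response of wells given 1 µM PGE2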
# Target sequence (P43116 whole entry, looked up): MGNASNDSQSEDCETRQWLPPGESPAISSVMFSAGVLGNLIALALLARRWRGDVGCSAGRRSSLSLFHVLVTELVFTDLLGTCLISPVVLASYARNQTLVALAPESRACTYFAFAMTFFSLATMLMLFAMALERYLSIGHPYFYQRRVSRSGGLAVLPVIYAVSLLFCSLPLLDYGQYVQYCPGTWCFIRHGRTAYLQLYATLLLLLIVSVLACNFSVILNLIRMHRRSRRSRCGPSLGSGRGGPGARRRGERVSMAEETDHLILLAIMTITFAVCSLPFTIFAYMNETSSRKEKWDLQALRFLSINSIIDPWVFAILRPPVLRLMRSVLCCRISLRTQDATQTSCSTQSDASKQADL
# S1P3 antagonist: antagonists of human S1P3 receptor. Q99500. CHO S1P3 NFAT-BLA reporter, FRET fluorescence, antagonist mode. inhibition, % at 4.98 µM. actives 0.27% (n = 170,000). AID 485;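 active means inhibition above the plate cutoff, the mean inhibition of test wells on that plate plus 3 SD, cut at about 28% in these data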;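 further: cells challenged with S1P at its EC80 of 0.8 µM; blue over green emission ratio from cleaved BLA substrate after 4 h stimulation; 0% = S1P-stimulated wells and 100% = unstimulated DMSO-only wells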
# S1P4 antag: human S1P4 receptor antagonism; O95977; S1P4-expressing cells, antagonist mode, reporter read-out; inhibition, % at 4.98 µM; actives 0.26% (n = 220,000); AID 1510; in the data active means inhibition above about 29%;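 further: 0% = wells stimulated with agonist and 100% = vehicle wells without agonist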
# INS promoter inh: TRM-6 insulin promoter activity inhibition | TRM-6 cells (human fetal islet line), insulin promoter-eGFP reporter, imaging; reporter expression induced with tamoxifen | inhibition, % at 2 µM | actives 0.9% (n = 130,000) | AID 1273;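 active means inhibition above the mean plus 3 SD, with well images judged a real hit on visual review, cut at about 60% in these data, passing the limit was not always enough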
# S1P4 agonist: human S1P4 receptor agonism; O95977; S1P4-expressing cell line, agonist reporter assay; activation, % at 4.98 µM; actives 0.35% (n = 220,000); in the data active means activation above about 11%;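 further: 0% = DMSO vehicle and 100% = reference agonist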
# EP2 antag: blocks the human prostaglandin E2 receptor EP2 | P43116 | C6 glioma cells expressing human EP2, cAMP TR-FRET; cells stimulated with saturating PGE2 | inhibition, % at 25 µM | actives 0.52% (n = 260,000) | AID 1422;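 active means percent inhibition above 40 after rounding to a whole number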;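 further: rat C6 glioma host cells with rolipram phosphodiesterase inhibitor present; the protocol text gives 20 µM as final concentration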
# EP2 cAMP induct: EP2 receptor cAMP induction, counter-screens negative; actives 47% (n = 1,300); shares compounds with EP2 modulator; calls only at 20 µM (by protocol); C6 glioma EP2 cells, cAMP HTRF induction; plus low (about EC15) PGE2 agonist;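 active means cAMP induction above 50% in the main assay while under 30% in all four parallel counter assays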;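 further: rat C6 glioma cells stably expressing human EP2 receptor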
# Active calls of the source: *; i = inactive; . = no result given; + = active, no number.
SMILES,EP2 modulator,S1P3 antagonist,S1P4 antag,INS promoter inh,S1P4 agonist,EP2 antag,EP2 cAMP induct
C=CCOc1c(Br)cc(/C=N/n2c(CC)n[nH]c2=S)cc1Br,75*,5,-11,-4,0,4,+
Fc1ccccc1Nc1nc2c(s1)CCc1ccccc1-2,79*,9,-10,0,1,21,+
CC(/C=C1\SC(=S)N(C(C(=O)O)C(C)C)C1=O)=C\c1ccccc1 (stereo unspecified),61*,-18,-21,14,1,10,+
O=[N+]([O-])c1ccccc1NCCOc1ccccc1,27,-1,-21,0,2,3,.
Cc1ccc(C(=O)c2coc3ccc(OCC(=O)O)cc23)cc1,69*,0,-39,30,0,2,+
CC(NC(=O)C1(c2ccc(Cl)cc2)CCC1)c1nc(-c2ccncc2)n[nH]1 (stereo unspecified),-38,.,.,.,.,7,.
CN(C)C(=O)CSc1nnc(-c2ccco2)n1Cc1ccccc1,13,.,.,.,.,0,.
COC1(C)CC2C(CC1OC(=O)c1cc([N+](=O)[O-])cc([N+](=O)[O-])c1)C2(C)C (stereo unspecified),72*,6,-5,.,-1,10,+
CC1=C(C(=O)Nc2ccccc2C)C(c2cccs2)C2=C(CC(C)(C)CC2=O)N1 (stereo unspecified),6,.,.,.,.,8,.
Nc1c(C(=O)Nc2ccccc2F)sc2nc(Cc3ccccc3)cc(C(F)(F)F)c12,67*,.,2,16,-4,15,i
COc1cc2cc(CN(CCN(C)C)C(=O)Nc3ccc(F)cc3)c(=O)[nH]c2cc1OC,-32,.,.,.,.,13,.
CCOc1ccc(OCC)c(NC(=O)CN2CCN(c3ccc(C)cc3C)CC2)c1,79*,.,-13,-23,0,.,+
S=c1[nH]nc(-c2ccc3ccccc3n2)n1Cc1ccccc1,74*,-11,-14,7,1,7,i
CCOC(=O)C1C2C=CC3(CN(CCc4ccccc4)C(=O)C13)O2 (stereo unspecified),25,3,-6,-317,1,10,.
C=CCNC(=S)NNc1nc(Nc2ccccc2)nc(N2CCCCC2)n1,74*,7,5,.,-1,11,i
Cc1cc(SCC(=O)Nc2ccc(N(C)C)cc2)nc2ccccc12,-17,.,.,.,.,10,.
C/C(=N/NC(=O)c1cccs1)c1ccco1,2,2,-6,-14,-1,5,.
CC(C)[C@H](Cn1nnc2ccccc21)NC(=O)c1cccc(N2CCCCS2(=O)=O)c1,-1,.,.,.,.,.,.
Cn1cc([N+](=O)[O-])c(C(=O)NNC(=O)c2sc3ccccc3c2Cl)n1,-27,.,.,.,.,12,.
CCC(=O)N(CCC(c1ccccc1)c1ccco1)Cc1cccs1 (stereo unspecified),46,.,-4,0,-1,8,.
CCCC/C(=N\NC(=O)c1ccc(Br)o1)c1ccccc1,55,-14,-10,-64,1,18,i
Cc1ccc(N=Nc2c(N)[nH]n3c(=O)c4c(nc23)CCCC4)cc1,81*,.,0,43,0,.,+
O=P(c1ccccc1)(c1ccccc1)c1nc(-c2ccccc2)oc1NCc1ccccc1,94*,-6,7,.,-1,9,+
Cc1cccc(C)c1NC(=O)CSc1nc(COc2ccccc2)nc2ccccc12,69*,.,-6,32,0,37,i
Cc1ccc(NC(=O)C(C)Oc2ccc3c(C)cc(=O)oc3c2)c(C)c1 (stereo unspecified),-24,.,.,.,.,7,.
SMILES,EP2 modulator,S1P3 antagonist,S1P4 antag,INS promoter inh,S1P4 agonist,EP2 antag,EP2 cAMP induct
CCCn1c(C)nc2c(c1=O)c1nc3ccccc3nc1n2CCC1=CCCCC1,72*,-5,-7,-11,1,7,i
CCC1(C)Cc2ccccc2-c2nc3n(c(=O)c21)CCS3 (stereo unspecified),79*,-8,2,17,-1,12,+
Cc1cc(C)c(S(=O)(=O)N(C2=NCCS2)S(=O)(=O)c2c(C)cc(C)cc2C)c(C)c1,71*,.,-1,-20,-2,16,i
COCCCn1c(SCC(=O)c2ccc(C)cc2)nc2ccccc2c1=O,10,.,.,.,.,7,.
O=C(Cc1ccccc1)Nc1ccccc1N1CCN(c2ccccc2)CC1,72*,15,0,.,1,5,+
Cc1nnc(SCC(=O)NC2CCCCC2)n1C1CCCCC1,53,4,-6,-69,0,15,i
